High-throughput results from PubChem BioAssay.
Many of the other results were omitted from the sample, so hits are more common in it than they were.
mcGAS RapidFire – inhibitors of mouse cGAS. Q8C6L5. recombinant mouse cGAS, cGAMP by RapidFire MS. inhibition, % at 12.5 µM. actives 0.18% (n = 130,000);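 active = inhibition of cGAS enzyme activity at or above 60%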;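 note: enzyme stimulated by 45 bp dsDNA with ATP and GTP substrates; cGAMP share of summed cGAMP plus half ATP and half GTP signals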
Target sequence (Q8C6L5 whole entry, looked up): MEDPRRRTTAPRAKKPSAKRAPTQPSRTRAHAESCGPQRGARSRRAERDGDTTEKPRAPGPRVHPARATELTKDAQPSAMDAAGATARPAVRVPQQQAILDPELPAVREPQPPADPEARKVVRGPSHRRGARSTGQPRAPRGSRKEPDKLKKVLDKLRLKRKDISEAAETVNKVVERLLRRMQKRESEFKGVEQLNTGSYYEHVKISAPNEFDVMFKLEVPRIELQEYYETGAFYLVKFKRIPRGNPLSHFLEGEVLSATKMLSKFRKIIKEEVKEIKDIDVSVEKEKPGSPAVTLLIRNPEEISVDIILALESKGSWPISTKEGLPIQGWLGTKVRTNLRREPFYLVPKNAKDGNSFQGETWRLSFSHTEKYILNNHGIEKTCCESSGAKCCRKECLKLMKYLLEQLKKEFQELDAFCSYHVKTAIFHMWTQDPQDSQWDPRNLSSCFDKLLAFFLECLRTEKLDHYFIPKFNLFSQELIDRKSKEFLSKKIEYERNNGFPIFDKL
Large screens that a line does not name were inactive.

Cc1cc(-c2ccc(NN=C3C=Cc4c(S(=O)(=O)O)cc(S(=O)(=O)O)c(N)c4C3=O)c(C)c2)ccc1NN=C1C=Cc2c(S(=O)(=O)O)cc(S(=O)(=O)O)c(N)c2C1=O	mcGAS RapidFire 95
Cc1ccc(NC(=O)N2CCN(CC(=O)N3CCCC3)CC2)cc1	none
O=C(CN1c2cccc3cccc(c23)S1(=O)=O)c1c[nH]c2ccccc12	mcGAS RapidFire 87
Cn1cnc(-c2ccc(F)cc2)c1N	none
COc1ccc2[nH]c(-c3nn4c(C(C)C)nnc4s3)cc2c1	none
NC(=O)C1CCN(CC(=O)Nc2oc3ccc(Cl)cc3c(=O)c2-c2ccccc2)CC1	none
CCCCC(=O)Nc1ccc(N2CCOCC2)cc1	none
N[n+]1cnn(CC(=O)c2ccccc2Br)c1	mcGAS RapidFire 98
CNc1nc(CNC(=O)Nc2nnc(C(F)F)s2)cs1	none
O=C(c1ccc([N+](=O)[O-])cc1)N1CCCC(OCc2ccccc2)C1 (stereo not drawn)	none
CC(C)(C)/[N+]([O-])=C/c1ccc(S(=O)(=O)O)cc1S(=O)(=O)O	none
COc1ccc2cc(CNC(=O)C3=COCCO3)ccc2c1	none
O=c1c2cnc3nc(-c4ccc(Cl)cc4)nn3c2ccn1CC1CCCO1 (stereo not drawn)	none
CCC(=O)Nc1ccc(C(=O)Cn2cc(Br)cn2)cc1	none
CC1C(c2ccccc2)=[N+]([O-])C(C)(c2ccc(F)cc2)N1O (stereo not drawn)	none
CSc1nnc(SCC(=O)NCc2ccc(N(C)C)cc2)s1	none
O=C(c1cccs1)c1cccs1	none
COc1ccccc1-c1ccc(C(=O)N2CCN(C)C(C)C2)cc1 (stereo not drawn)	none
CCCNC(=O)C1(C)CCN(CCC(=O)c2ccc(Br)cc2)C1 (stereo not drawn)	mcGAS RapidFire 64
Brc1ccccc1C1N=C2c3c(sc4c3CCCC4)N=CN2N1 (stereo not drawn)	none
CCCCC12CN3CC(C)(CN(C1)C3c1cccs1)C2=O (stereo not drawn)	none
Cc1ccc(S(=O)(=O)C(C)c2ncc(C(C)(C)C)o2)cc1C (stereo not drawn)	none
O=c1[nH]c2c(-c3ccccc3)c(O)cn2c2c1sc1ccccc12	mcGAS RapidFire 70
NS(=O)(=O)c1cc2c(cc1Cl)NCNS2(=O)=O	none
CCNC(=O)c1cc(-c2ccccc2)c(N2CCOCC2)s1	none
COc1cc(-c2cccc(C(=O)O)c2)ccc1NC(C)=O	none
CC(=O)c1c(C)nc(-c2ccc(Cl)c(Cl)c2)n1O	none
CN(CCOc1ccccc1)C(=O)c1cc2ccccc2oc1=O	none
COc1cc([N+](=O)[O-])ccc1N=Cc1nc(-c2ccccc2F)oc1O	none
COC(=O)CN1C(=O)CNC12CCN(C(=O)C[C@H]1C[C@@H](C(C)=O)C1(C)C)CC2	none
CC1ON=C(c2ccco2)N(Cc2ccc(S(C)(=O)=O)cc2)C1=O (stereo not drawn)	mcGAS RapidFire 66
CCc1csc(CNC(=O)c2ccc(N(C)C3CCOC3)nc2)n1 (stereo not drawn)	none
COc1ccc(OC)c(S(=O)(=O)NC(=O)C2(C)CCN2C(=O)Cc2cc(F)ccc2F)c1 (stereo not drawn)	none
CCC(=O)N1CCCC(N2CCN(c3ccccc3)CC2)C1 (stereo not drawn)	none
COc1cccc(-c2nc(-c3c[nH]c4ccccc34)cs2)c1OC	none
Nc1c(-c2ccccc2)cnn1-c1ccc([N+](=O)[O-])cc1	none
CC12CCC(C/C1=N\Nc1nn[nH]n1)C2(C)C (stereo not drawn)	none
CCOC(=O)N1CCN(C(c2ccc(Cl)cc2)c2c(O)cc(C)n(CCOC)c2=O)CC1 (stereo not drawn)	none
O=C(NCC1(c2ccccc2)CCOCC1)c1cn(CCC2CCCCC2)nn1	none
COc1ccc(-c2csc(NC(=O)C3CCCN(C(=O)N(C)C)C3)n2)cc1Cl (stereo not drawn)	none
CCc1c(C(=O)N2[C@H]3CCNC[C@@H]2CC3)csc1C	none
Cc1nc2c(cc(OS(=O)(=O)c3cccs3)c3ccsc32)s1	mcGAS RapidFire 62
N#Cc1cccc(N/N=C2\CCn3cccc32)c1	none
O=C(c1cccs1)N1CCC(c2nc3cc(Cl)ccc3s2)CC1	none
O=C(NCc1cccc(Cl)c1)c1ccc(N2CCOCC2)nc1	none
O=C(CCl)Nc1nc(-c2c[nH]c3ccccc23)cs1	mcGAS RapidFire 72
Oc1ccc(C=Cc2ccncc2)cc1	none
O=S(=O)(Cc1ccc(Br)cc1)NCCO	none
CC1(NC(=O)CSc2nc3c(Cl)cc(Cl)cc3[nH]2)CCS(=O)(=O)C1 (stereo not drawn)	none
COc1cccc(CC(=O)Nc2nnc(C3CC3)s2)c1	none
CCc1ccccc1-n1ccc2nc(N3CCCCC3)ncc2c1=O	none
N#CCCCCS(=O)(=O)Nc1ccc(N2CCCC2)c(F)c1	mcGAS RapidFire 63
O=c1c2ccccc2nc2n1CCS2	none
CC(C)Oc1ccccc1C=C1C(=O)OC(c2ccccc2)OC1=O (stereo not drawn)	none
Nn1cnnc1N/N=C\c1cc([N+](=O)[O-])c(Cl)cc1Cl	none
O=C(Nc1nncs1)c1cnn(Cc2ccccc2Cl)c1	none
N#Cc1ccc(/C=C2\CS(=O)(=O)c3c(F)cccc3C2=O)cc1	mcGAS RapidFire 63
CN1C[N+]([O-])=C(c2ccccc2)C1(C)C	none
O=C(Nc1cccc(-c2ccc(F)cc2)c1)C1CCCN(C2CCSCC2)C1 (stereo not drawn)	none
CCOC(=O)NC(=S)NN(C)c1nc(C)cnc1C	none
O=S(=O)(O)c1cc(N=C=S)ccc1/C=C/c1ccc(N=C=S)cc1S(=O)(=O)O	mcGAS RapidFire 98
O=C(C[n+]1ccc(NC(=O)c2ccccc2)c2ccccc21)c1ccccc1	mcGAS RapidFire 64
COc1cc(CC2(CCC(=O)NCc3cn4cc(C)sc4n3)CCC(=O)N2)ccc1F (stereo not drawn)	none
Cc1nnc2sc(-c3cccc(NC(=S)NC(=O)c4cc5ccccc5o4)c3)nn12	none
CC(C(=O)Nc1ccc(Br)cc1S(=O)(=O)N1CCOCC1)n1cncn1 (stereo not drawn)	none
O=c1[nH]n2c(=O)c3ccccc3nc2c2ccccc12	mcGAS RapidFire 90
N#Cc1ccccc1NC(=O)c1c(-c2ccccc2)c(-c2ccccc2)n[nH]c1=O	none
O=C(O)CSCc1nc2sc3c(c2c(=O)[nH]1)CCCC3	none
Cc1nn(CC(=O)c2ccc(Cl)cc2Cl)c(C)[n+]1N	none
CCN(CC)CCNC(=O)c1cc(N2CCCCCC2)ccn1	none
CCCCCC(C)n1[nH]c(=O)c2c(C)cc(C)nc21 (stereo not drawn)	none
CCOc1cc(/C=c2\sc3nc4cc(Br)cnc4n3c2=O)ccc1O	none
COc1ccc(C(=O)N=Nc2c(O)[nH]c3ccccc23)cc1OC	none
COC(=O)C(=Cc1cc(C)n(CC(F)(F)F)c1C)C(C)=O	none
CCOC(=O)c1cc(C(=O)OCC)c2c(C)cc(C)cc(C)c1-2	mcGAS RapidFire 88
CSc1c(C#N)c(SCC(=O)c2cc3ccccc3oc2=O)[nH]c(=O)c1C#N	mcGAS RapidFire 94
COc1ccc(C(=O)C2CCN(S(=O)(=O)c3ccc(Br)cc3)CC2)cc1	none
C/C(=N/OC(=O)c1cnn2c(C(F)F)cc(-c3ccccc3)nc12)c1ccncc1	none
N#Cc1cccc(S(=O)(=O)Nc2c(F)cccc2N2CCCC2)c1	none
N#Cc1cccc(NN=C2CCN(c3ccc(F)cc3)CC2)c1	mcGAS RapidFire 89
CC(C)c1nccn1C(C)C(=O)N(C)Cc1cc(-c2ccccn2)no1 (stereo not drawn)	none
CC(=O)Nc1ccc(F)c(C(=O)N2CCC(CN3CCC(C)CC3)CC2)c1	none
CC(C)N=c1ccc(C#N)cn1C(=O)C1CC(=O)N(c2ccccc2Cl)C1 (stereo not drawn)	none
COCCNC(=O)c1cc(N2CCCN(C)CC2)ccn1	none
